Compound activity as filed in PubChem BioAssay.
Most compounds without a hit are left out; they make up all but 19% or so of the library.
HT1080 IDH1KD tx – kills HT-1080 cells with IDH1 knockdown; Potency, µM (doses to about 46.1 µM), for inactives: at the highest dose activity, negative = toxicity, hits mostly cytotoxic; 360,000 tested, 2% active; HT-1080 IDH1 knockdown viability, ATP luminescence, 48 h;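 note: potency is the fitted concentration of half-maximal effect; 0% = DMSO wells and -100% = cell-free medium wells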
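HT-1080-IDH1KD cells (IDH1 knocked down), 750/well in RPMI with 5% FBS, treated with compound 48 h at 37 degrees C. Viability by CellTiter-Glo luminescence, normalised to DMSO and no-cell wells; concentration-response curves classed.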
DT40 TDP1 no CPT – qHTS for Inhibitors of human tyrosyl-DNA phosphodiesterase 1 (TDP1): qHTS in cells in absence of CPT | DT40 Tdp1-/- hTDP1 cells, no CPT, ATP luminescence, 48 h | Potency, µM (highest dose often 46.2 µM), without a hit: at the top dose activity change, negative = growth inhibition, actives largely listed as inhibitors | 420,000 tested, 15% active | AID 686978, 2013; note: potency is the fitted concentration of half-maximal effect; nearly all actives have a fitted effect of over 55% in size
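No-CPT arm: Tdp1-/-;hTDP1 DT40 cells (400/well) plus compounds, incubated ≥48 hr at 37 °C. Readout CellTiter-Glo luminescence.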
TDP1 cell CPT – growth inhibition of DT40 Tdp1-/-;hTDP1 cells with camptothecin (screen for TDP1 inhibitors); chicken DT40 Tdp1-/-;hTDP1 cells + 20 nM CPT, ATP luminescence, 48 h; Potency, µM (titrated, usually from 46.2 µM), without a hit: top-dose activity change, negative = growth inhibition, hits mostly inhibitors; 420,000 tested, 12% active; AID 686979; note: potency is the fitted concentration of half-maximal effect; nearly all actives have a fitted effect of over 55% in size
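Chicken DT40 Tdp1-/- cells stably complemented with human TDP1 were seeded at 400 cells/well in medium containing 20 nM camptothecin, exposed to pin-transferred compounds, and grown at 37 °C for at least 48 hr. Viability was read as ATP luminescence.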
IL1B secr inh – blocks inflammasome-driven IL-1 beta release. THP-1 LPS/ATP IL-1B secretion, AlphaLISA, 16 h; stronger effect = lower value. activity change, % at 57.5 µM. 360,000 tested, 4.7% active. AID 743279; in the data active = activity change below about -50%; inconclusive = mostly about -30% to -49%
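Secreted IL-1B measured by AlphaLISA bead assay after 16 h compound exposure of THP-1 cells; compounds (final up to 57.5 uM) added 1 h before LPS (250 ng/mL) and ATP (1.25 mM) stimulation; lower signal means less secretion.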
HT1080NT lethal – kills 2HG-producing HT-1080-NT fibrosarcoma cells. HT-1080-NT fibrosarcoma viability, CellTiter-Glo ATP luminescence, 48 h. 360,000 tested, 1.6% active. Potency, µM (series often up to 46.1 µM), without a hit: at the top dose activity, negative = less viability, most hits filed as cytotoxic. AID 686970;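 note: NT is the 2HG producing partner of a matched IDH1 knockdown line; potency is the fitted concentration of half-maximal effect; 0% = DMSO-treated cells and -100% = media-only wells without cells; nearly all actives have a fitted effect of over 55% in size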
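HT-1080-NT fibrosarcoma cells (2HG-overproducing), 750 cells/well in RPMI with 5% FBS, dosed after 2 h and incubated 48 h at 37C. CellTiter-Glo luminescence normalized to DMSO and no-cell wells; concentration-response curves fitted and classed.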
* hit, by the source's call; ? = inconclusive; · = no result shown; [ ] = another dose, or the depositor's remark. Unless noted, calls come from the whole dose curve; as a rule, active = well fitted curve in the direction sought with a large enough effect; inconclusive = small, poorly fitted or top-dose-only effect, or another doubt; inactive = no such curve, though single readings can be large; an effect the other way counts as inactive or inconclusive. Unless noted, % is set by controls: 0 for no effect and ±100 for the full control effect.

SMILES	HT1080 IDH1KD tx	DT40 TDP1 no CPT	TDP1 cell CPT	IL1B secr inh	HT1080NT lethal
C/C(=N\NC(=O)c1ccc2c(c1)OCO2)c1ccco1	-18.1%	-25.3%	8.3%	13.0	-19.8%
O=C(COc1ccc(Cl)cc1)NCC(c1ccco1)S(=O)(=O)c1ccccc1 (centres undefined)	·	20.6µM*	?	·	·
Cc1ccc(-c2[nH]ncc2CNCc2ccc(CN(C)C)cc2)cc1	·	22.4µM*	12.6µM*	·	·
O=C(CSc1nc2ccc(NC(=O)CSc3nnnn3-c3ccccc3)cc2s1)Nc1ccccc1	?	?	16.4µM*	10.3	?
CCNS(=O)(=O)c1ccc(CCC(=O)N2CCN(c3cccc(Cl)c3)CC2)cc1	-17.1%	23.1µM*	?	-51.4*	3.5%
CC1O[C@@H](O[C@H]2C(Oc3cc(O)c4c(c3)OC(c3ccc(O)cc3)CC4=O)OC(CO)C(O)C2O)C(O)C(O)C1O (some centres undefined)	·	-2.5%	2.0%	·	·
CCN(c1ccccc1)S(=O)(=O)c1ccc(OC)c(NC(=O)Cc2ccccc2OC)c1	-9.9%	23.1µM*	23.1µM*	0.0	5.3%[9.24 µM]
COc1ccc(CNC(=O)c2oc3c(c2C)-c2nn(Cc4ccc(Cl)cc4)cc2CC3)cc1	·	23.1µM*	?	·	·
Cc1ccc(C2OCC(C)([N+](=O)[O-])CO2)cc1 (centres undefined)	8.1%	-14.8%	14.8%	-12.6	11.2%
CCCC[C@@H]1CCCO[C@@](C(=O)NCc2cc(C)n(C)n2)(C(F)(F)F)C1	5.2%	?	?	24.2	9.8%
CCOC(=O)CN(C(=O)CSc1nnc2c(n1)[nH]c1ccc(OC)cc12)c1ccc(F)cc1	-7.5%	?	20.6µM*	-58.8*	-18.9%
CSCCC(NS(=O)(=O)c1ccccc1F)C(=O)NCCCn1nc(C)cc1C (centres undefined)	14.8%	-13.4%	-12.4%	-3.1	8.4%
COc1cccc(N2CC(NC(=O)C3CC3)CC2=O)c1 (centres undefined)	·	0.9%	9.8%	·	·
O=S(=O)(NCC(c1cccnc1)N1CCN(c2ccc(F)cc2)CC1)c1cccs1 (centres undefined)	-4.5%	?	?	-11.7	-1.8%
CSc1nn(Cc2cccc(F)c2)c(N(C(C)=O)C(C)=O)c1S(=O)(=O)c1ccccc1	·	?	-21.9%	·	·
CCN(CC)c1ccc(CNc2nc3ccccc3n2CCN2CCOCC2)cc1	-23.9%	18.4µM*	?	-76.4*	-10.8%
Cc1csc(NC(=O)CSc2nc3[nH]ncc3c(=O)[nH]2)n1	10.1%	29.1µM*	?	3.7	-2.0%
Cc1nnc(NS(=O)(=O)c2ccc(Br)cc2)s1	4.4%	-6.3%	-24.2%	-2.6	-1.3%
COc1cc(/C=C/C(=O)OCC(=O)c2ccc3c(c2)NC(=O)CO3)ccc1OC(F)F	3.1%	-16.4%	?	32.7	9.3%
CC(C)C[C@H](NC(=O)N1CCn2c1nc1ccccc12)C(=O)N[C@H](Cc1ccccc1)C(=O)O	1.9%	12.1%	2.9%	4.0	10.5%
Cc1cc(/C=c2\sc3nc4ccccc4n3c2=O)c(C)n1-c1ccc(C(=O)O)cc1	27.4%	13µM*	13µM*	0.0	4.1%
O=C(O)c1cc(-c2cccnc2)nc2ccccc12	11.1%	-0.3%	1.3%	7.3	6.8%
CCCN1C(=O)/C(=C/c2ccncc2)SC1=S	12.3%	?	?	0.4	0.0%
Cc1cc(C(O)c2ncc(-c3ccc(Cl)cc3)[nH]2)ccc1F (centres undefined)	?	?	18.4µM*	-13.0	?
COc1cc(/C=N\Nc2nc(-c3ccc(C)cc3)c(NC(C)=O)s2)ccc1O	-16.3%	-18.0%	-23.8%	-62.1*	-22.3%
SMILES	HT1080 IDH1KD tx	DT40 TDP1 no CPT	TDP1 cell CPT	IL1B secr inh	HT1080NT lethal
CC1(C(=O)NS(=O)(=O)C2CC2)CCCN(C(=O)c2ccc3ccccc3c2)C1 (centres undefined)	3.0%	0.259µM*	0.517µM*	10.6	20.3%
C=C1CCN(Cc2ccccc2)S(=O)(=O)c2ccccc21	-1.8%	-8.6%	-10.0%	-5.0	-2.4%
COc1ccccc1-c1c(C)nn2c(N3CCC(C(N)=O)CC3)cc(C)nc12	6.3%	-14.1%	-4.4%	-12.1	0.3%
COc1cc(=O)n2c(c1C(=O)NCc1ccsc1)CCN(Cc1nc3ccccc3[nH]1)CC2	·	-0.4%	-9.7%	·	·
COc1ccc(C2Nc3ccccc3C(=O)N2Cc2ccccc2)cc1COc1ccc([N+](=O)[O-])c(C)c1 (centres undefined)	·	-16.2%	-14.1%	·	·
CSC(=S)N/N=C(\C)c1ccccc1	-0.4%	?	3.26µM*	-4.0	-1.7%
Cc1ccc(C)c(NC(=S)NC(NC(=O)Cc2ccccc2)C(Cl)(Cl)Cl)c1 (centres undefined)	?	-21.9%	-1.6%	3.5	?
Cc1ccc(NC(=O)[C@@H](NC(=O)c2cccc(S(=O)(=O)N3CCOCC3)c2)C(C)C)cc1C	-7.0%	11.6µM*	?	2.3	-9.2%
O=C(O)Cn1c(=O)c2c3c(sc2n(Cc2ccccc2)c1=O)CCCC3	-9.8%	-25.0%	-17.8%	9.0	-22.1%
CN(C)S(=O)(=O)Oc1ccc(C(=O)Nc2cccc(C(F)(F)F)c2)cc1	?	14.6µM*	23.1µM*	?	-28.1%
CCOC(=O)c1sc(NC(=O)CN2C(=O)NC3(CC(C)CC(C)(C)C3)C2=O)cc1C (centres undefined)	?	18.4µM*	?	-29.6	?
CC1(C(=O)NS(=O)(=O)C2CC2)CCCN(C(=O)c2ccco2)C1 (centres undefined)	26.5%	11.6µM*	?	15.8	9.9%
O=C(NCc1ccccc1)c1ccc(C(=O)N(C2CCCCC2)C2CCCCC2)cc1	-18.7%	?	23.1µM*	?	0.7%
COC(=O)c1ccc(NC(=O)CC2C(=O)N(c3ccc(Cl)cc3)C(=O)N2Cc2ccco2)cc1 (centres undefined)	·	18.4µM*	16.4µM*	·	·
Cc1ccc(S(=O)(=O)Oc2cccc(/C=N/n3cnnc3)c2)cc1	-28.9%	8.2µM*	8.2µM*	16.9	-17.8%
C[C@@H]1C(c2cccc(Cl)c2)=NN(c2ccc(Br)cc2)[C@H]1C(=O)N1CCOC1=O	?	?	?	-51.3*	?
COc1cc(=O)n2c(c1C(=O)N(C)Cc1cscn1)CCN(Cc1ccc3c(c1)OCCO3)CC2	·	9.1%	20.2%	·	·
Cc1cc(NC(=O)c2cc(-c3cccc(OCC(C)C)c3)nc3ccccc23)no1	-1.2%	?	?	0.0	-14.3%
COc1ccc(CN2C(=O)CSCC2(C)C(=O)NCc2ccccc2)cc1OC (centres undefined)	-19.1%	?	3.6%	-12.1	4.4%
